Compound activity deposited in PubChem by National Center for Advancing Translational Sciences (NCATS).
HTT cytoprotect = Huntington cell model cytoprotection by ATP luminescence. PC12 HTT-Q103 induced, cytoprotection, ATP luminescence, 40 h. Potency, µM (doses to about 56.4 µM), without a hit: cytoprotection (ATP increase), usual class: activators. 230,000 compounds, 0.14% hits; also: potency is read from the fitted curve at half-maximal effect; % of control where 0% means no effect; nearly all actives have a fitted effect of over 45% in size
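Cells were plated at 1500 per well in phenol red-free DMEM with 5% equine and 5% calf serum. Tebufenozide (100 nM final) and compounds were added, then ATPlite reagent, and luminescence was read.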
CBFb RUNX1 block = CBF-beta/RUNX1 interaction disruption. 230,000 tested, under 10 active. Q01196+Q13951. AlphaScreen CBFb-His/RUNX1-biotin binding, biochemical. Potency, µM (series often up to 59.8 µM), inactives show top-dose activity, negative = inhibition, usual class: inhibitors. AID 1477; also: % of control where 0% means no effect
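Proteins preincubated together for 20 min at RT before compound addition; 15 min later, nickel and streptavidin beads were added and left 90 min prior to AlphaScreen measurement.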
HTT aggregate = reduces HttQ103-GFP aggregates in PC12 cells; PC12 HttQ103-GFP aggregates, Acumen cytometry, 40 h; Potency, µM (doses to about 46.1 µM), without a hit: top-dose activity change, negative = inhibition, most hits filed as inhibitors; 220,000 compounds, 1.1% hits; also: potency is read from the fitted curve at half-maximal effect; % is scaled to controls: 0 for no effect and ±100 for the full control effect; nearly all actives have a fitted effect of over 60% in size
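Read-out: GFP aggregate count by laser scanning cytometer (488 nm excitation, 500-530 nm emission, 1–25 µm objects >6 SD above background). Cells: PC12, inducible HTTex1-Q103-GFP, 100 nM tebufenozide; compounds titrated.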
ALDH1A1 inh = blocks purified human ALDH1A1 activity | Purified ALDH1A1, NADH fluorescence, propionaldehyde substrate | 220,000 compounds, 7.3% hits | P00352 | Potency, µM (top dose mostly 75.3 µM), inactives show top-dose activity, negative = inhibition, actives largely listed as inhibitors; active = well fitted inhibition curve with a large enough effect, not every such curve was filed as active; inconclusive = small, poorly fitted or top-dose-only effect, or another doubt; inactive = no such curve, though single readings can be large or run the other way;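 also: potency is read from the fitted curve at half-maximal effect; plate controls were no enzyme wells and a reference inhibitor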
Target sequence (P00352 whole entry, looked up): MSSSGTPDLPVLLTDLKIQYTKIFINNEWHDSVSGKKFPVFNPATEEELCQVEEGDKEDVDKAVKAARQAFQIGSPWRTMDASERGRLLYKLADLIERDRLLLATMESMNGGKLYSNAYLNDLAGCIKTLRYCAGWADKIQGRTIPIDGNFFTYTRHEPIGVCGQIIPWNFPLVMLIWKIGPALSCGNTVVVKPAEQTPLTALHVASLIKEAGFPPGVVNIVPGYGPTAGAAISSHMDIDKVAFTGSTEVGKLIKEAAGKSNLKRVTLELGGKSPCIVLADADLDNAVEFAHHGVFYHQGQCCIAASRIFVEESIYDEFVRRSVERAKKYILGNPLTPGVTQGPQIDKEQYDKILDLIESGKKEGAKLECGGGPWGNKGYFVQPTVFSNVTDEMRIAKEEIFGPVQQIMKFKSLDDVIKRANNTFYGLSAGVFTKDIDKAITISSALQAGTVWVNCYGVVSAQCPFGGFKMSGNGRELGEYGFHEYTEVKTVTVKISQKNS
HPGD inh = inhibitors of human 15-hydroxyprostaglandin dehydrogenase (HPGD). AID 894. 150,000 compounds, 4.3% hits. purified HPGD, NADH fluorescence kinetic, PGE2 substrate. Potency, µM, inactives show at the highest dose activity change, negative = inhibition, most hits filed as inhibitors; active = well fitted inhibition curve with a large enough effect, not every such curve was filed as active; inconclusive = small, poorly fitted or top-dose-only effect, or another doubt; inactive = no such curve, though single readings can be large or run the other way; also: potency is read from the fitted curve at half-maximal effect; % is scaled to controls: 0 for no effect and ±100 for the full control effect
Target sequence (P15428 whole entry, looked up): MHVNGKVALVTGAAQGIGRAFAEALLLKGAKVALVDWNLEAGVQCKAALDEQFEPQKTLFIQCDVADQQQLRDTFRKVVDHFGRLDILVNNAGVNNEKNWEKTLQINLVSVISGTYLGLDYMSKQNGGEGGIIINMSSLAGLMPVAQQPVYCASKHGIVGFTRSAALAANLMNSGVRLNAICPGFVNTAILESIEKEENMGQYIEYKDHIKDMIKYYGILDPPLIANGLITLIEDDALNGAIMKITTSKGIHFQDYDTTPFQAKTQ
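NADH formation kinetics: reaction with 30 uM PGE2 and 1 mM NAD+ (final), 20 nM enzyme, Tris-HCl pH 8 with Tween 20, after 15 min compound preincubation at room temperature. Fluorescence change, last versus first of five reads.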
PNC inhibitor = perinucleolar compartment assembly inhibition | PC3M PTB-GFP, PNC prevalence imaging, 16 h; hits give low values | AID 2417 | activity change (PNC), negative = inhibition, % at 10 µM | 140,000 compounds, 3.1% hits;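 active = readout at or below -70, meaning at least 70% loss of cells showing the perinucleolar compartment, a nuclear body marking cancer cells; inconclusive = readout between -30 and a set limit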;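 also: plate controls were DMSO wells for no effect and camptothecin positive control wells for full effect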
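Compounds are pinned in duplicate onto adhered PC3M cells stably expressing GFP-tagged PTB and incubated 16 h at 37 C. Cells are then fixed, nuclei stained with Hoechst, and PNC-positive cells counted.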
Numbers without * were called inactive; ? = inconclusive; nt = no result given; [ ] = dose if it differs, or a comment. Most compounds without a hit are left out; they make up all but 11% or so of the library. Unless noted, calls follow the shape of the dose curve; as a rule, active = well fitted curve in the direction sought with a large enough effect; inconclusive = small, poorly fitted or top-dose-only effect, or another doubt; inactive = no such curve, though single readings can be large; an effect the other way counts as inactive or inconclusive.

SMILES	HTT cytoprotect	CBFb RUNX1 block	HTT aggregate	ALDH1A1 inh	HPGD inh	PNC inhibitor
CC1=NN(C(=O)c2ccc(Cn3cc([N+](=O)[O-])cn3)cc2)C(O)(C(F)(F)F)C1 (centres undefined)	nt	-10%	?	4%	-10%	?
CCN(CC)S(=O)(=O)c1ccc2oc(C(=O)NCc3ccc(C)cc3)c(C)c2c1	-8%	11%	-15%	-7%	?	-3
Cc1sc2nc(CN3CCCC3)nc(N3CCN(C(=O)c4ccco4)CC3)c2c1C	-16%	-15%	-17%	4%	nt	nt
CCC(C(=O)NCCN1CCN(C)CC1)n1c(C)c2cnn(-c3ccccc3)c(=O)c2c1C (centres undefined)	4%	-5%	7%	22µM*	-14%	24
Cn1cccc1C(=O)N1CCC2(CCCN(C(=O)Nc3cccc(C#N)c3)C2)CC1	9%	nt	nt	4%	-2%	nt
O=S(=O)(NCC(c1ccccc1)N1CCNCC1)c1ccc(Cl)cc1 (centres undefined)	8%[10 µM]	-2%	-6%	8.9µM*	-18%	-19
Cc1ccc2nc(C3CCN(C(=O)c4ccco4)CC3)[nH]c2c1	2%	8%	-6%	-1%	-5%	-23
COC(=O)c1sccc1N/C=C(\C#N)S(=O)(=O)C(C)(C)C	-30%[10 µM]	3%	-25%[9.22 µM]	?	nt	nt
CNc1ccc(Br)cc(C(=O)/C=C/c2cccc(Cl)c2Cl)c1=O	1%[10 µM]	-25%	1%[9.22 µM]	?	nt	nt
Cc1cccc(-n2c(C)cc(C(=S)N3CCOCC3)c2C)c1C	-17%[10 µM]	-4%	1%[9.22 µM]	?	nt	nt
O=C1CC(C(=O)N(c2cccc(F)c2)C(C(=O)NC2CCCC2)c2ccccn2)CS1 (centres undefined)	30%	-6%	22%	10µM*	-2%	-2
COc1cccc(-n2nnc3c(=O)n(Cc4ccc(C)cc4)cnc32)c1	-27%[0.074 µM]	13%	-7%	1%	?	13
O=C(Nc1cccc(Cl)c1Cl)c1snnc1-c1ccccc1	-15%	-2%	0%	?	-32%	31
COc1ccc2c(c1)sc(=N)n2C	-47%[10 µM]	0%	-18%	20µM*	nt	nt
COc1ccc(CNc2ccnc(-c3ccccc3Cl)n2)c(OC)c1	-68%	nt	nt	?	nt	nt
C/C=C/COC(=O)c1[nH]c2c(c1C)C(=O)CC(c1ccc(N(C)C)cc1)C2 (centres undefined)	4%	-14%	?	5µM*	-18%	?
O=C(CCN1CCCCC1)Nc1ccc2c(c1)C(=O)c1ccc(NC(=O)CCN3CCCCC3)cc1C2=O	?	-13%	nt	?	-9%	nt
O=[N+]([O-])c1nn(-c2ccc3c(c2)OCCO3)n(O)c1=Nc1ccc(Cl)cc1	-90%	-24%	?	?	-3%	33
Cn1c(SCC(=O)N2CCCC2)nc2ccccc21	-1%	17%	6%	?	nt	nt
O=C(NCc1ccco1)C1CC(=O)N(CCc2ccccc2)C1 (centres undefined)	-51%	?	-5%	22µM*	-8%	40
COc1ccc(C(=O)COC(=O)CN2C(=O)C3C4C=CC(C5CC45)C3C2=O)cc1 (centres undefined)	3%[10 µM]	13%	12%	13µM*	-11%	-12
O=c1cc(CN2CCN(Cc3ccccc3)CC2)c2cc3c(cc2o1)CCC3	6%[10 µM]	15%	20%[9.22 µM]	nt	nt	nt
O=C(NCCCN1CCOCC1)c1ccc2c(=O)n(CCc3ccccc3)c(=O)[nH]c2c1	-8%	1%	-1%	?	-8%	-95*
Cc1ccc(N=Cc2ccc(O)cc2O)cc1F	4%	-24%	3.2µM*	-1%	-15%	-27
COc1ccc(C(c2c(C)[nH]n(-c3ccccc3)c2=O)c2c(C)[nH]n(-c3ccccc3)c2=O)cc1OC	-17%[10 µM]	-10%	26%	8.9µM*	?	?
SMILES	HTT cytoprotect	CBFb RUNX1 block	HTT aggregate	ALDH1A1 inh	HPGD inh	PNC inhibitor
NC(=S)NNC(=O)c1cccc(Br)c1	13%	-3%	7%	-3%	nt	nt
COc1ccc2cc3c(N)nn(C(=O)c4cccc(F)c4)c3nc2c1	-22%[10 µM]	-2%	1µM*	nt	nt	nt
OCC1O[C@H](O[C@H]2C(O)C(O)C(O)O[C@@H]2CO)C(O)C(O)C1O (some centres undefined)	-12%	nt	-7%	-1%	-13%	nt
O=C1CC2(CCCC2)CC(=O)N1CCCCNC[C@H]1COc2ccccc2O1	15%	-8%[21.7 µM]	nt	10µM*	-2%	nt
Cc1ccccc1N1Cc2ccccc2C1	nt	-5%	-9%	28µM*	?	-28
Cc1nc(N2CCN(C(=O)c3ccco3)CC2)c2c3c(sc2n1)CCCC3	3%[10 µM]	-11%	0%	40µM*	16µM*	71
CCOc1ccc(NC(=S)N(CCCN2CCOCC2)Cc2cn(C)c3ccccc23)cc1	-59%[10 µM]	1%	?	4µM*	-16%	?
S=C(NCc1cccnc1)Nc1cccc2ccccc12	19%[10 µM]	2%	25%	5µM*	-20%	-7
COC(=O)c1ccc(C(/C=C/[C@@H](C)C(=O)N(C)C)NC(=O)OCc2ccccc2)cc1 (some centres undefined)	-2%	-5%	nt	?	-13%	nt
Cc1nn(-c2ccccc2)c(C)c1NC(=O)COc1ccc2ccccc2c1	-7%	8%	15%	-8%	nt	-27
Cc1cc([N+](=O)[O-])nn1CC(=O)Nc1nccs1	nt	8%	2%	-1%	-7%	-89*
CC(=O)C1=C(c2ccccc2)OC(N)=C(C#N)C1c1ccc(O)cc1 (centres undefined)	7%[10 µM]	-1%	?	20µM*	-12%	?
Cc1ccccc1OCCCC(=O)NCc1ccco1	15%	0%	-3%	4%	25µM*	15
COc1cc(C(c2sc3nc(C)nn3c2O)N2CCc3ccccc3C2)cc(OC)c1OC (centres undefined)	-5%[10 µM]	7%	4%	?	-11%	?
CCOC(=O)N1C(COCc2ccccc2)C=CCS1(=O)=O (centres undefined)	nt	11%	nt	nt	nt	nt
Cc1ccc(NC(=O)CN2C(=O)S/C(=C\c3cc(C)n(-c4cccc(C(=O)O)c4)c3C)C2=O)cc1	-27%	5%	15%	13µM*	nt	nt
CO[C@@H]1COC(=O)[C@@H](C)COC(=O)[C@@H](C)NC(=O)C/C=C\[C@@H]1C	1%[10 µM]	7%[13.1 µM]	nt	11%[13.5 µM]	nt	nt
O=[N+]([O-])c1ccc(C2NS(=O)(=O)N=C3CCCCCN32)cc1 (centres undefined)	0%[10 µM]	11%	11%[9.22 µM]	28µM*	nt	nt
O=C(CSc1nc2ccccc2s1)c1cc2ccccc2o1	-7%	-4%	-28%	?	22µM*	12
O=C(c1ccc(N2CCN(C3CC(=O)N(Cc4cccs4)C3=O)CC2)cc1)c1cccnc1 (centres undefined)	nt	3%	-5%	3.2µM*	nt	nt
O=C(c1cccs1)N1CCN(Cc2ccccn2)CC1	-13%[10 µM]	10%	-8%[9.22 µM]	15µM*	nt	nt
CCOC(=O)CSc1nc2c(sc3ccc([N+](=O)[O-])cc32)c(=O)n1Cc1ccco1	-12%[10 µM]	-6%	-7%	?	-16%	-87*
CC1CCC(C(C)C)C(OC(=O)CSc2nc(N)cc(=O)[nH]2)C1 (centres undefined)	-13%	2%	2%	4.5µM*	-10%	60
CC(C)[C@@H](CC(=O)N[C@@H]1CCCC[C@H]1C(=O)N[C@H](CC(=O)N[C@@H](CCC(=O)O)CC(=O)O)Cc1c[nH]c2ccccc12)NC(=O)C[C@H](Cc1ccccc1)NC(=O)[C@@H]1CCCC[C@H]1N	9%[1.9 µM]	6%	nt	-13%	-10%	nt
